# Results published in ChEMBL document CHEMBL3988442, “University of Dundee, Small-Polar-MMV Screening Library” (2021).
# For some assays here: Measured potencies and affinities stand elsewhere.
# Assays:
# Design in all cases: scale not given: direction of the effect not stated beside the values
# [1] = target: Protein translocase subunit SecA (Escherichia coli (strain K12)) (UniProt P10408); experiment: Assay to Identify E. coli SecA ATPase Inhibitors; format: functional; conditions: 30 µM
# [2] = target: T1, Ubiquitin-activating enzyme e1, putative (Leishmania donovani (strain BPK282A1)) (UniProt E9BSI1); experiment: Leishmania donovani Ubiquitin Activating Enzyme (LdE1); format: functional; conditions: 30 µM
# T1 sequence (whole entry): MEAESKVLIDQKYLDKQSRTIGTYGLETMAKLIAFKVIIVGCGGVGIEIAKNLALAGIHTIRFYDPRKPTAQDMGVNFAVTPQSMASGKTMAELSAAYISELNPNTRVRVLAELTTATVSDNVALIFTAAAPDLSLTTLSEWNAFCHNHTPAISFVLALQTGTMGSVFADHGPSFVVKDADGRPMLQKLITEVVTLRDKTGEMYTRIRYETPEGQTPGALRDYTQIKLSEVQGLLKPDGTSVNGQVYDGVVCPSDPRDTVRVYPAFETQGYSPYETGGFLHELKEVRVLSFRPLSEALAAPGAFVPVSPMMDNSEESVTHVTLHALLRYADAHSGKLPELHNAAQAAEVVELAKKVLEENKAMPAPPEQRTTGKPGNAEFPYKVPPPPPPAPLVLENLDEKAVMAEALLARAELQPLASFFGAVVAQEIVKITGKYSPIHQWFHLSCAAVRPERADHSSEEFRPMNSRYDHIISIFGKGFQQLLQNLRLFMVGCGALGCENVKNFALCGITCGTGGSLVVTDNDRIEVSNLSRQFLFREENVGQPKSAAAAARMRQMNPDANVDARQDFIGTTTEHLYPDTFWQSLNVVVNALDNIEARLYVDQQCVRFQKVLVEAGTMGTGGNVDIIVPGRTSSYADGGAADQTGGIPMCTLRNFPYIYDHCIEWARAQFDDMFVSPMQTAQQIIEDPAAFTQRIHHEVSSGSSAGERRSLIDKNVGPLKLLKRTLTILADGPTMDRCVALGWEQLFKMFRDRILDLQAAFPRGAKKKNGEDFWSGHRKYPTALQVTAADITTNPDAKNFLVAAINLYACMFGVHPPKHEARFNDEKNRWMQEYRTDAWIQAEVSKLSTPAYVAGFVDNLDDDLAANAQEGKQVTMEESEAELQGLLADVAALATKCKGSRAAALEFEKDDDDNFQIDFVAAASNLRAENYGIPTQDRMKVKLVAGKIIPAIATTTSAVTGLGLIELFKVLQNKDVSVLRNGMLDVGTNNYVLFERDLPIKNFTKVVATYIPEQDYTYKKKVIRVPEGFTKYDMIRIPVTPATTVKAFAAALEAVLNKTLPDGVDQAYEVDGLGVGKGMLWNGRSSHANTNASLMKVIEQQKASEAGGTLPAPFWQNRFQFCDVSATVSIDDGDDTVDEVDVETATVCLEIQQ
# [3] = target: AMP-activated protein kinase, AMPK (Homo sapiens) (UniProt P54646+O43741+P54619+Q9UGJ0+Q9Y478+Q13131+Q9UGI9); experiment: AMP-dependent Kinase enzyme assay. An in vitro enzyme assay that detects ADP turnover that is directly proportional to AMPK activity. This uses naive AMPK that is activated during the assay with MK-8722; format: functional; conditions: 30 µM
# [4] = target: Sialic acid-binding Ig-like lectin 9 (Homo sapiens) (UniProt Q9Y336); experiment: Hs-Siglec9 ALPHAscreen SOP 20170721; conditions: 10 µM
# Sequence of Sialic acid-binding Ig-like lectin 9 (Homo sapiens) (Q9Y336 whole entry): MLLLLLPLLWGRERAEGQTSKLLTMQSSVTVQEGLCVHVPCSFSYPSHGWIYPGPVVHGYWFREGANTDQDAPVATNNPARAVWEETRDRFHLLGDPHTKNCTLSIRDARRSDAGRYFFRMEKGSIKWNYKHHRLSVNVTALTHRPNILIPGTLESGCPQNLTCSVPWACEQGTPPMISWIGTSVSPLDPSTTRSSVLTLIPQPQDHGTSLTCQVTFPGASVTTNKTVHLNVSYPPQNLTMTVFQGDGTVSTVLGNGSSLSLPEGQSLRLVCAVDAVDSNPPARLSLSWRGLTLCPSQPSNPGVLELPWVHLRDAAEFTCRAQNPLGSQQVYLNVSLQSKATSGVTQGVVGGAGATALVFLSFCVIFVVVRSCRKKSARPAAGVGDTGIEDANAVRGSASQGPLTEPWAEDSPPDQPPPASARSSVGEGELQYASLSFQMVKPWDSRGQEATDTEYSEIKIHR
# Trypanosoma cruzi = experiment: Trypanosoma cruzi phosphomannomutase and mannose-1-phosphate guanylyltransferase assay; format: functional; conditions: 10 µM
# [5] = target: T2, Arginase-2, mitochondrial (Homo sapiens) (UniProt P78540); experiment: in vitro enzyme assay to detect the production of urea directly proportional to the activity of Arginase II; format: functional; conditions: 33.3 µM; note: in the data most compounds retested in dose-response had high values
# T2 sequence (whole entry): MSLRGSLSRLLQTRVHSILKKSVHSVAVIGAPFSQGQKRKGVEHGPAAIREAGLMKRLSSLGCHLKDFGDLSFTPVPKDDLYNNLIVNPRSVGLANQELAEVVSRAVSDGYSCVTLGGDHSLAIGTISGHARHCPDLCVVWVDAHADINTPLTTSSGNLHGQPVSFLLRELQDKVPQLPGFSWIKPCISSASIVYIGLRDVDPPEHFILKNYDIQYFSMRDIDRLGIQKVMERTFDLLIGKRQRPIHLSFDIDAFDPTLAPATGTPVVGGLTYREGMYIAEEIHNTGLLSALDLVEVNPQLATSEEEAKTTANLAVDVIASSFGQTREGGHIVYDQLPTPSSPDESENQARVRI
# [6] = target: T3, Proteasome subunit beta (Trypanosoma cruzi) (UniProt O96673); experiment: Trypanosoma cruzi proteasome chymotrypsin-like activity (TcProtChymo) assay.; note: in the data most compounds retested in dose-response had high values; format: functional; conditions: 9.37 µM
# T3 sequence (whole entry): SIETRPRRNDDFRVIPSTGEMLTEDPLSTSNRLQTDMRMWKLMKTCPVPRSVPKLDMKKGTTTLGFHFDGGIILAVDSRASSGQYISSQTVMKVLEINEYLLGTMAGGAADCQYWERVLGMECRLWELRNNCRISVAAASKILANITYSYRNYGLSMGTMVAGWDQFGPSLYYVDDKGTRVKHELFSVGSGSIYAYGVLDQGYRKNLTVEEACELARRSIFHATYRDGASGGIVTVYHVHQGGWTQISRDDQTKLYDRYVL
# Homo sapiens = species: Homo sapiens; experiment: To identify inhibition of the IFN signalling (Jak-Stat) pathway via expression of an eGFP reporter gene under the control of an IFN-stimulated response element (ISRE) containing MxA promoter.; format: functional; conditions: 30 µM
# [7] = target: T4, Tyrosyl-tRNA synthetase, putative (Trypanosoma cruzi (strain CL Brener)) (UniProt Q4DSP6); experiment: Trypanosoma cruzi tyrosyl tRNA synthetase (TcYRS) _High Tyrosine SOP; format: functional; conditions: 30 µM; note: in the data most compounds retested in dose-response had high values
# T4 sequence (whole entry): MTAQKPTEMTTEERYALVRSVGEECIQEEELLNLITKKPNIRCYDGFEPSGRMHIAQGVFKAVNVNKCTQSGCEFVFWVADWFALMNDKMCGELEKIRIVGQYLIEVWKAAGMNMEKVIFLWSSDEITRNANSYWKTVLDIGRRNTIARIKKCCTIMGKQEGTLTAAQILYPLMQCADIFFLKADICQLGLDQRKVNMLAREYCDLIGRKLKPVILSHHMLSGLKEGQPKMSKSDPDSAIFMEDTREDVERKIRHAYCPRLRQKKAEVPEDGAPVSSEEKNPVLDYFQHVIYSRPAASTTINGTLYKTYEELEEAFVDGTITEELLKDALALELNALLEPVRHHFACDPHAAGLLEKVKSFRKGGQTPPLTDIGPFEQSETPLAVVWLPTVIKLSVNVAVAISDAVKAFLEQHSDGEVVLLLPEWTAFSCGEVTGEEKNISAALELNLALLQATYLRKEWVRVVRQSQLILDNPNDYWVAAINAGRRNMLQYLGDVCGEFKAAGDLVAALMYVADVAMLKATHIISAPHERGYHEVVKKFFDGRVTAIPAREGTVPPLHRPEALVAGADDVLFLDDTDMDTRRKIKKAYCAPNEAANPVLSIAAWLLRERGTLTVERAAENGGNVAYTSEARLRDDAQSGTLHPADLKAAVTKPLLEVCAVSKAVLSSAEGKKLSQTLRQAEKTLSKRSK
# [8] = target: T4, Tyrosyl-tRNA synthetase, putative (Trypanosoma cruzi (strain CL Brener)); experiment: Trypanosoma cruzi tyrosyl tRNA synthetase (TcYRS) SOP; format: functional; conditions: 30 µM
# [9] = target: Chromo domain-containing protein 1 (Saccharomyces cerevisiae (strain ATCC 204508 / S288c) (Baker's yeast)) (UniProt P32657); experiment: ScCHD-1 Enzyme Inhibition Assay; format: functional; conditions: 30 µM; note: in the data most compounds retested in dose-response had high values
# Sequence of Chromo domain-containing protein 1 (Saccharomyces cerevisiae (strain ATCC 204508 / S288c) (Baker's yeast)) (P32657 whole entry, the tested form may be a part): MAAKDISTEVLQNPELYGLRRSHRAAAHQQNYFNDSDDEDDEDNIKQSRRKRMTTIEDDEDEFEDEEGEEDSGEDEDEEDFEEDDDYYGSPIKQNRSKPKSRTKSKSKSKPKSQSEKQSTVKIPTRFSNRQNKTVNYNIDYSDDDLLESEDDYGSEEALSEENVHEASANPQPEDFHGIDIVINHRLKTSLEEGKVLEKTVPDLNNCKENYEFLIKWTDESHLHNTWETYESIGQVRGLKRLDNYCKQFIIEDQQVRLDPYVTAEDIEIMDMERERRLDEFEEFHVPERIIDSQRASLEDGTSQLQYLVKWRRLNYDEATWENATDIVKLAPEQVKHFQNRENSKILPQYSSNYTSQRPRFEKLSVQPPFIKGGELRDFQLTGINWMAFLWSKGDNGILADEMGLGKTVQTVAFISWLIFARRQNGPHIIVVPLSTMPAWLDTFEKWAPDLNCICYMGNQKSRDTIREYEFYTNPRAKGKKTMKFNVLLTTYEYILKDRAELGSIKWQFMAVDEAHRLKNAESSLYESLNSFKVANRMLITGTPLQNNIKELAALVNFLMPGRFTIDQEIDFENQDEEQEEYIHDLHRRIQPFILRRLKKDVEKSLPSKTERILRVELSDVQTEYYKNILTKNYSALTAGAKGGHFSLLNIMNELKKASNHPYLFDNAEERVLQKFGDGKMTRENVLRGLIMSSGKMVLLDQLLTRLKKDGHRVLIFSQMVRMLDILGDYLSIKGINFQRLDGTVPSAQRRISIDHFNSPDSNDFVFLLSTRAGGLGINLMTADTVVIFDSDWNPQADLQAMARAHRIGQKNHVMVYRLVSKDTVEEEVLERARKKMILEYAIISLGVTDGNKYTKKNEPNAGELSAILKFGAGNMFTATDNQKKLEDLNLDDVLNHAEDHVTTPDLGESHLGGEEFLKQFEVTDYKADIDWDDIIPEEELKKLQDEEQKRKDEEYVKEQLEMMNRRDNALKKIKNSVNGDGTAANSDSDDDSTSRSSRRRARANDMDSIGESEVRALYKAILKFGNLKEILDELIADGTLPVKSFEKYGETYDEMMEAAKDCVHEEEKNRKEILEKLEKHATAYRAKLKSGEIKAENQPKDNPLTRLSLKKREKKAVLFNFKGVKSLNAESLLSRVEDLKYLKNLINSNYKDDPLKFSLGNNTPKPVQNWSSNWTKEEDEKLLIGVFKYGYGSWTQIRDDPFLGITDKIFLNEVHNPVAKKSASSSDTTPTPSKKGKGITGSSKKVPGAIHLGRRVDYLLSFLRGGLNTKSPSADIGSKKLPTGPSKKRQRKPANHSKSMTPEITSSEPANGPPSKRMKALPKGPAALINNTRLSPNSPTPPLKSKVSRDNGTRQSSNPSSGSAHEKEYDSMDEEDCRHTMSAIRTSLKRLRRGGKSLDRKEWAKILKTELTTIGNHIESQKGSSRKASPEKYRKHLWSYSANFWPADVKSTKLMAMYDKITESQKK
# Sequence of Protein translocase subunit SecA (Escherichia coli (strain K12)) (P10408 whole entry): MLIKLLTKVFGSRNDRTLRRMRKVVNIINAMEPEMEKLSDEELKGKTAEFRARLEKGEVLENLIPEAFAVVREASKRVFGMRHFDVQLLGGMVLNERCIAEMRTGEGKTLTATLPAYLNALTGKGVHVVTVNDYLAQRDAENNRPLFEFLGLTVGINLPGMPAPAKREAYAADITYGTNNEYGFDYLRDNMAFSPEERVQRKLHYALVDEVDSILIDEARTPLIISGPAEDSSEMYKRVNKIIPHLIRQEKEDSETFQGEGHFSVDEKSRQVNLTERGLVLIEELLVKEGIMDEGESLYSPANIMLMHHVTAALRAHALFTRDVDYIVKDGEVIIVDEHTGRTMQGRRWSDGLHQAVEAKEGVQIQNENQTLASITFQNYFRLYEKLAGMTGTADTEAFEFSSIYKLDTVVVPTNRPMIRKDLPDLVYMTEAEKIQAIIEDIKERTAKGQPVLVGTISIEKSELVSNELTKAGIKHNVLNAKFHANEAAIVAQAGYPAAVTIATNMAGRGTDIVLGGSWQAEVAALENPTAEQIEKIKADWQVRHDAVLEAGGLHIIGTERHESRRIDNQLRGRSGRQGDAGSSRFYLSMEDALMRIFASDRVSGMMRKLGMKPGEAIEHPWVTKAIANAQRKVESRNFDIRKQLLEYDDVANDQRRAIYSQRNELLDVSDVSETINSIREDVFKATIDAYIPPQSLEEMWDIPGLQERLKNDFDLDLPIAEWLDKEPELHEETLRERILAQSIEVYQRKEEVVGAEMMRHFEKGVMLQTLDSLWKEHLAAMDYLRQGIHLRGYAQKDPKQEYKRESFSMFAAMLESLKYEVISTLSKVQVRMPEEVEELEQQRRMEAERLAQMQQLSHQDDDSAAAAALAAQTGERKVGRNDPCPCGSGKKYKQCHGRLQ
Compound,Percent Effect [1],Percent Effect [2],Percent Effect [3],Percent Effect [4],Percent Effect (Trypanosoma cruzi),Percent Effect [5],Percent Effect [6],Percent Effect (Homo sapiens),Percent Effect [7],Percent Effect [8],Percent Effect [9]
Cc1nc(C)n(CC2CCCN2Cc2nc(-c3cccs3)no2)n1 (configuration not stated),-2.92%,-7.89%,1.44%,6.54%,-0.188%,2.3%,6.85%,17.8%,5.39%,12.2%,1.98%
c1nc(N2CCCCC2Cn2cncn2)c2ccsc2n1 (configuration not stated),-6.19%,16%,-6.98%,35.1%,11.6%,25.5%,9.59%,16.8%,3.83%,13.6%,-9.92%
CCc1nc(CCNC(=O)Nc2ccc(C(=O)NC)cc2C)cs1,-9.57%,0%,-0.875%,3.65%,-3.8%,-3.65%,4.18%,40.4%,-2.73%,-1.24%,-1.65%
Cc1ccc(-n2nnc(CC(=O)N3CCSCC3)c2C)cc1,-3.7%,20.8%,-1.3%,11.8%,3.83%,-5.52%,11.2%,-2.27%,5.38%,21%,-9.71%
COc1cccc(N2CCN(CCC(=O)NC3CCCC3)CC2)c1,-4.61%,7.89%,6.03%,5.22%,-0.292%,-22.5%,16.6%,4.41%,9.57%,13%,-4.62%
O=C(CCc1cscn1)NS(=O)(=O)c1ccc2ccccc2c1,-4.59%,1.39%,-10.1%,23.9%,3.4%,4.42%,0.877%,0.282%,8.42%,5.13%,-4.15%
Cc1cn2nc(N3CCCC3CC(C)(C)C)sc2n1 (configuration not stated),-5.41%,-1.27%,7.29%,3.5%,0.103%,2.8%,11%,15.4%,3.12%,7.59%,-4.52%
COc1ccc(-c2nc(CN3CCOCS3(=O)=O)c(C)o2)cc1,-1.22%,8%,-8.87%,2.98%,-4.58%,-3.12%,14.8%,10.4%,2.73%,8.64%,-5.54%
Cc1nc(C2CCCN(C(=O)c3ccc(N4CCCC4)nc3)C2)no1 (configuration not stated),-3.94%,3.8%,7.78%,4.58%,3.18%,-8.39%,1.37%,13.9%,4.17%,12.7%,-26.5%
O=C1COC2(CCN(Cc3ccccn3)CC2)CN1CC1CC1,0.889%,2.6%,17.2%,2.67%,-4.83%,-1.94%,-3.13%,9.22%,1.06%,3.85%,-1.35%
Cn1ccnc1CN1CCN(c2ccc(C#N)cc2F)CC1,-4.37%,21.6%,-10.5%,15.7%,3.44%,4.25%,11.1%,17.8%,6.93%,23.2%,-6.24%
Cc1cc(C(=O)N[C@@H]2CCNC[C@H]2O)ccc1Cl,-1.58%,5.41%,1.58%,10.1%,6.56%,-1.91%,11.4%,-9.87%,6.88%,4.88%,-2.88%
Cc1nc(C)n(CC2CCCCN2CC(=O)Nc2nncs2)n1 (configuration not stated),-8.22%,2.67%,-1.04%,1.02%,-2.04%,2.6%,2.79%,-3.85%,2.73%,11.1%,-5.05%
O=C(c1cccc(CNS(=O)(=O)c2ccccc2F)c1)N1CCCC1,-3.56%,15.6%,1.76%,3.25%,2.25%,0.21%,5.25%,24.1%,5.71%,18.8%,-5.99%
c1cnc(-c2cnc(N3CCSCC3)nc2C2CC2)cn1,-4.23%,2.67%,12.3%,6.16%,-3.94%,-0.699%,3.44%,16%,1.06%,8.97%,-0.826%
CC(C)c1nc2n(n1)CC(NCc1ccncc1)CC2 (configuration not stated),-3.2%,5.26%,-3.06%,-0.0553%,2.63%,-5.92%,4.12%,3.22%,2.13%,5.2%,-1.54%
O=C(Nc1cccc(Cl)c1)c1nn(C2CCS(=O)(=O)C2)c2c1CCCC2 (configuration not stated),-5%,-7.89%,10.5%,6.51%,-1.27%,-3.55%,12.4%,-5.46%,-1.06%,2.6%,-5.58%
O=C(Cn1cc(C(=O)O)ccc1=O)NCc1ccc(F)c(Cl)c1,-2.28%,9.33%,-1.08%,-0.406%,4.91%,-6.87%,11.7%,27%,4.23%,12.8%,-7.6%
COc1cc(C)nc(N2CCN(Cc3nccn3C)CC2)n1,-2.16%,9.72%,3.08%,-2.82%,-0.875%,1.32%,10.3%,0.819%,2.1%,2.56%,-3.1%
CC(C)NC(=O)N1CCc2ncc(CN3CCOCC3)n2CC1,1.23%,0%,6.6%,1.59%,-4.2%,0.319%,14%,4.62%,3.24%,7.69%,1.69%
CC(CNC(=O)Nc1ccc(N(C)C)nc1)Cn1cccn1 (configuration not stated),-4.28%,4.17%,-13.8%,-3.22%,-3.21%,3.09%,13.7%,-15.8%,-3.16%,2.56%,-3.32%
CCN1CCCN(C(=O)c2cnc(OC(C)C)c(Cl)c2)CC1,-2.83%,-8.22%,9.83%,-2.64%,-15.9%,-1.2%,3.68%,6.45%,1.04%,-30.9%,1.65%
